The results in this text go back to PMC11006913.

Where a chain is given by its changes, count along the chain named.

Holding throughout (test): PBM; 200 nM protein, PBS
What all share (details): dsDNA, one strand shown

Assay [1] addresses T1, SIX6 (Homo sapiens, UniProt O95475 114-200, L167I).
T1 sequence: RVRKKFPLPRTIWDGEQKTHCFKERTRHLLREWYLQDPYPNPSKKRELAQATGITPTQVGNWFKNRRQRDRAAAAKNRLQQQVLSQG

Assay [2] addresses T2, SIX6 (Homo sapiens, UniProt O95475 114-200, L143V).
T2 sequence: T1 sequence with L30V, I54L

For assay [3], the target named is T3, SIX6 (Homo sapiens, UniProt O95475 114-200, H141N).
T3 sequence: T1 sequence with H28N, I54L

The target of assay [4] is T4, SIX6 (Homo sapiens, UniProt O95475 114-200, T165P).
T4 sequence: T1 sequence with T52P, I54L

Assay [5] deals with T5, SIX6 (Homo sapiens, UniProt O95475 114-200, L167M).
T5 sequence: T1 sequence with I54M

Assay [6] addresses T6, SIX6 (Homo sapiens, UniProt O95475 114-200, L143M).
T6 sequence: T1 sequence with L30M, I54L

Assay [7] addresses T7, SIX6 (Homo sapiens, UniProt O95475 114-200, L143I).
T7 sequence: T1 sequence with L30I, I54L

In assay [8] the target is T8, SIX6 (Homo sapiens, UniProt O95475 114-200, T165G).
T8 sequence: T1 sequence with T52G, I54L

Assay [9] deals with T9, SIX6 (Homo sapiens, UniProt O95475 114-200, T139Q).
T9 sequence: T1 sequence with T26Q, I54L

For assay [10], the target named is T10, SIX6 (Homo sapiens, UniProt O95475 114-200, T165A).
T10 sequence: T1 sequence with T52A, I54L

Assay [11] deals with T11, SIX6 (Homo sapiens, UniProt O95475 114-200, L167V).
T11 sequence: T1 sequence with I54V

Assay [12] addresses T12, SIX6 (Homo sapiens, UniProt O95475 114-200).
T12 sequence: T1 sequence with I54L

Assay [13] deals with T13, SIX6 (Homo sapiens, UniProt O95475 114-200, T165I).
T13 sequence: T1 sequence with T52I, I54L

Assay [14] has as its target HOXA2 (Homo sapiens, UniProt O43364 129-215, R185T).
Assay [15] addresses HOXA2 (Homo sapiens, UniProt O43364 129-215, R185K).
Assay [16] concerns the target HOXA2 (Homo sapiens, UniProt O43364 129-215, Y150S).
Assay [17] addresses HOXA2 (Homo sapiens, UniProt O43364 129-215).

HOXA2 (Homo sapiens, UniProt O43364 129-215), sequence (O43364 129-215): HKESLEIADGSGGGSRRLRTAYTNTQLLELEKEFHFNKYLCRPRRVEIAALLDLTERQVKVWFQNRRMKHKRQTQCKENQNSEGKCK
HOXA2 (Homo sapiens, UniProt O43364 129-215, R185T), sequence (O43364 129-215 R185T): as the sequence (O43364 129-215) above, with R57T counted along it
HOXA2 (Homo sapiens, UniProt O43364 129-215, Y150S), sequence (O43364 129-215 Y150S): as the sequence (O43364 129-215) above, with Y22S counted along it
HOXA2 (Homo sapiens, UniProt O43364 129-215, R185K), sequence (O43364 129-215 R185K): as the sequence (O43364 129-215) above, with R57K counted along it

Take CGGCTTCC: the binding signal is 9 upbm affinity estimate (log intensity, higher = more binding, comparable within an allelic series) in assay [1]; 8.76 upbm affinity estimate (log intensity, higher = more binding, comparable within an allelic series) in assay [2]; 8.87 upbm affinity estimate (log intensity, higher = more binding, comparable within an allelic series) in [3]; 8.79 upbm affinity estimate (log intensity, higher = more binding, comparable within an allelic series) in assay [4]; 8.83 upbm affinity estimate (log intensity, higher = more binding, comparable within an allelic series) in assay [5]; 9 upbm affinity estimate (log intensity, higher = more binding, comparable within an allelic series) in assay [6]. In addition, the binding signal in assay [7] was 8.88 upbm affinity estimate (log intensity, higher = more binding, comparable within an allelic series); in assay [8], 9 upbm affinity estimate (log intensity, higher = more binding, comparable within an allelic series); in assay [9] it was 9.03 upbm affinity estimate (log intensity, higher = more binding, comparable within an allelic series); in assay [10], 8.96 upbm affinity estimate (log intensity, higher = more binding, comparable within an allelic series); in assay [11], 8.89 upbm affinity estimate (log intensity, higher = more binding, comparable within an allelic series); in assay [12], 8.96 upbm affinity estimate (log intensity, higher = more binding, comparable within an allelic series). Further, the binding signal in assay [13] is 8.91 upbm affinity estimate (log intensity, higher = more binding, comparable within an allelic series).
Regarding CAGGCCCG, the binding signal in [1] was 8.93 upbm affinity estimate (log intensity, higher = more binding, comparable within an allelic series); in [2], 8.77 upbm affinity estimate (log intensity, higher = more binding, comparable within an allelic series); in [3] it was 8.88 upbm affinity estimate (log intensity, higher = more binding, comparable within an allelic series); in [4], 8.76 upbm affinity estimate (log intensity, higher = more binding, comparable within an allelic series); in assay [5] it was 8.82 upbm affinity estimate (log intensity, higher = more binding, comparable within an allelic series); in assay [6], 8.79 upbm affinity estimate (log intensity, higher = more binding, comparable within an allelic series). The binding signal in assay [7] is 8.85 upbm affinity estimate (log intensity, higher = more binding, comparable within an allelic series); in assay [8], 8.97 upbm affinity estimate (log intensity, higher = more binding, comparable within an allelic series); in assay [9], 9.09 upbm affinity estimate (log intensity, higher = more binding, comparable within an allelic series); in [10], 8.92 upbm affinity estimate (log intensity, higher = more binding, comparable within an allelic series); in [11], 8.87 upbm affinity estimate (log intensity, higher = more binding, comparable within an allelic series); in assay [12], 8.81 upbm affinity estimate (log intensity, higher = more binding, comparable within an allelic series). Besides, in [13], the binding signal is 8.93 upbm affinity estimate (log intensity, higher = more binding, comparable within an allelic series).
ACGCCGGG: the binding signal in assay [1] is 9.17 upbm affinity estimate (log intensity, higher = more binding, comparable within an allelic series); in assay [2], 8.97 upbm affinity estimate (log intensity, higher = more binding, comparable within an allelic series); in [3], 9.1 upbm affinity estimate (log intensity, higher = more binding, comparable within an allelic series); in assay [4], 8.92 upbm affinity estimate (log intensity, higher = more binding, comparable within an allelic series); in assay [5], 9.17 upbm affinity estimate (log intensity, higher = more binding, comparable within an allelic series); in assay [6], 9.18 upbm affinity estimate (log intensity, higher = more binding, comparable within an allelic series). The binding signal in [7] was 9.05 upbm affinity estimate (log intensity, higher = more binding, comparable within an allelic series); in assay [8], 9.16 upbm affinity estimate (log intensity, higher = more binding, comparable within an allelic series); in [9] it was 9.21 upbm affinity estimate (log intensity, higher = more binding, comparable within an allelic series); in [10] it was 9.2 upbm affinity estimate (log intensity, higher = more binding, comparable within an allelic series); in [11], 9 upbm affinity estimate (log intensity, higher = more binding, comparable within an allelic series); in [12], 9.15 upbm affinity estimate (log intensity, higher = more binding, comparable within an allelic series). The binding signal in assay [13] was 9.16 upbm affinity estimate (log intensity, higher = more binding, comparable within an allelic series).
On to AGGCGCCC, for which the binding signal in [1] was 8.71 upbm affinity estimate (log intensity, higher = more binding, comparable within an allelic series); in assay [2], 8.6 upbm affinity estimate (log intensity, higher = more binding, comparable within an allelic series); in assay [3], 8.7 upbm affinity estimate (log intensity, higher = more binding, comparable within an allelic series); in [4] it was 8.77 upbm affinity estimate (log intensity, higher = more binding, comparable within an allelic series); in assay [5], 8.76 upbm affinity estimate (log intensity, higher = more binding, comparable within an allelic series); in assay [6], 8.63 upbm affinity estimate (log intensity, higher = more binding, comparable within an allelic series). Further, the binding signal in assay [7] is 8.66 upbm affinity estimate (log intensity, higher = more binding, comparable within an allelic series); in assay [8], 8.66 upbm affinity estimate (log intensity, higher = more binding, comparable within an allelic series); in assay [9], 8.66 upbm affinity estimate (log intensity, higher = more binding, comparable within an allelic series); in assay [10], 8.69 upbm affinity estimate (log intensity, higher = more binding, comparable within an allelic series); in assay [11], 8.65 upbm affinity estimate (log intensity, higher = more binding, comparable within an allelic series); in [12], 8.6 upbm affinity estimate (log intensity, higher = more binding, comparable within an allelic series). For the same sequence, the binding signal in assay [13] is 8.7 upbm affinity estimate (log intensity, higher = more binding, comparable within an allelic series).
Turning to AGCCGGCT, the binding signal in [1] is 9.39 upbm affinity estimate (log intensity, higher = more binding, comparable within an allelic series); in [2] it was 9.1 upbm affinity estimate (log intensity, higher = more binding, comparable within an allelic series); in [3], 9.34 upbm affinity estimate (log intensity, higher = more binding, comparable within an allelic series); in [4], 8.96 upbm affinity estimate (log intensity, higher = more binding, comparable within an allelic series); in assay [5], 9.33 upbm affinity estimate (log intensity, higher = more binding, comparable within an allelic series); in assay [6] it was 9.42 upbm affinity estimate (log intensity, higher = more binding, comparable within an allelic series). Also, the binding signal in [7] was 9.2 upbm affinity estimate (log intensity, higher = more binding, comparable within an allelic series); in assay [8], 9.33 upbm affinity estimate (log intensity, higher = more binding, comparable within an allelic series); in assay [14], 7.56 upbm affinity estimate (log intensity, higher = more binding, comparable within an allelic series); in assay [9], 9.36 upbm affinity estimate (log intensity, higher = more binding, comparable within an allelic series); in [10] it was 9.35 upbm affinity estimate (log intensity, higher = more binding, comparable within an allelic series); in assay [15], 10.5 upbm affinity estimate (log intensity, higher = more binding, comparable within an allelic series). Further, the binding signal in assay [11] was 9.33 upbm affinity estimate (log intensity, higher = more binding, comparable within an allelic series); in [12] it was 9.39 upbm affinity estimate (log intensity, higher = more binding, comparable within an allelic series); in [13], 9.26 upbm affinity estimate (log intensity, higher = more binding, comparable within an allelic series); in assay [16], 10.2 upbm affinity estimate (log intensity, higher = more binding, comparable within an allelic series); in [17], 7.61 upbm affinity estimate (log intensity, higher = more binding, comparable within an allelic series).
